Rv3671c protease: inhibits the M. tuberculosis serine protease Rv3671c; AID 2606; inhibition, % at 5.96 µM; 0.048% of 320,000 active; P9WHR9; in the data active = inhibition above about 38%;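 also: extracellular domain of Rv3671c used as enzyme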
Target sequence (P9WHR9 whole entry, looked up, the tested form may be a part): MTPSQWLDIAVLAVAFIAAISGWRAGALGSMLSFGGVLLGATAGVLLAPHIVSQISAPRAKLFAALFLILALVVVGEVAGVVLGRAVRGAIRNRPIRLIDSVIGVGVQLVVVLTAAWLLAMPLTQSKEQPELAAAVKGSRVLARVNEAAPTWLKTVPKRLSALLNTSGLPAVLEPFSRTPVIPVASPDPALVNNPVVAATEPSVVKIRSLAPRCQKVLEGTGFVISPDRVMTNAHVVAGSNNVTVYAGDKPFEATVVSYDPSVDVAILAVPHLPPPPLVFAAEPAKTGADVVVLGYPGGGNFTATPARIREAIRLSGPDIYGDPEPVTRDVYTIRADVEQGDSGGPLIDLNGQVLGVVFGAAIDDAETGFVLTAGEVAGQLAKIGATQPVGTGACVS
Mtb FBA inh: Mtb fructose-bisphosphate aldolase inhibition | P9WQA3 | inhibition, % at 1 µM | 2.3% of 360,000 active | purified M. tuberculosis FBA, fluorescence read-out
BioA inh: BioA (M. tuberculosis) enzyme inhibition; purified M. tuberculosis BioA enzyme, plate reader; inhibition, % at 9.99 µM; 0.096% of 360,000 active; in the data active = inhibition above about 40%; inconclusive = no clear call, values can overlap the other calls
FadD28 binding: blocks FadD28 binding to the bisubstrate probe; fluorescence polarization; inhibition, % at 12.5 µM; 0.22% of 360,000 active; AID 588549; in the data active = inhibition above about 8.5%, passing the limit was not always enough; inconclusive = no clear call, values can overlap the other calls
GDH-TPI counter-1: GDH-TPI coupled enzyme inhibition counter-screen | GDH-TPI coupled enzyme counterscreen, NADH absorbance | inhibition, % at 4.8 µM | 1.2% of 360,000 active | AID 588335; in the data active = inhibition above about 30%
Mtb FBA confirm: Mtb FBA inhibition, confirmed | purified M. tuberculosis FBA, fluorescence read-out | 78% of 5,600 active | AID 651616 | shares compounds with Mtb FBA inh | inhibition, % at 1 µM
GDH-TPI counter-2: inhibits GDH-TPI coupling enzymes, flagging Mtb FBA hits; shares compounds with Mtb FBA inh; GDH-TPI coupled enzyme counterscreen, fluorescence; inhibition, % at 1 µM; 81% of 5,600 active; AID 652141; in the data active = inhibition above about 10%
Each line names hits and unclear results; the compound was inactive in the other large screens (follow-up assays come after a bar, where shown). Only some compounds are listed: those with a hit (about 3% of all), similar ones and a draw of the others. Rule as the data show it, unless noted: active = inhibition above about 27%; inactive = the rest.

CCOC(=O)C(=O)C1=C(N2CCOCC2)/C(=C\c2ccc(F)cc2)CC1	none (no result: BioA inh)
O=C(NNC(=O)C1C2CCCCC21)c1coc(=O)c(Br)c1 (stereo unspecified)	Mtb FBA inh 54 | Mtb FBA confirm 86 | GDH-TPI counter-2 50
CC(C)n1cnc2c(Nc3cccc(Cl)c3)nc(NCCCO)nc21	Mtb FBA inh 33.5 | Mtb FBA confirm 130.3 | GDH-TPI counter-2 98.0
Cc1ccc(CN2CCSc3ccc(C(=O)NCC4CCCO4)cc32)cc1 (stereo unspecified)	Mtb FBA inh 58 | Mtb FBA confirm 47 | GDH-TPI counter-2 23
COc1cc(N=Cc2c(CO)cnc(C)c2O)cc(OC)c1OC	Mtb FBA inh 82 | Mtb FBA confirm 63 | GDH-TPI counter-2 63
Cc1cc(OC(C)C(=O)NCC(O)c2ccccc2)c2c3c(c(=O)oc2c1)CCC3 (stereo unspecified)	Mtb FBA inh 77.0 | Mtb FBA confirm 32.2 | GDH-TPI counter-2 34.9
CC(C)[C@H](CO)Nc1nc(Nc2ccc(Cl)c(C(=O)O)c2)c2ncn(C(C)C)c2n1	none
C[C@@H](CO)NC(=O)c1ccc2c3n(nc2c1)-c1ccccc1CO3	none
COc1ccccc1N/N=C/c1c(CO)cnc(C)c1O	none
Cn1ccc2c(-c3ccc4[nH]ccc4c3)cc3c(c21)C1CCC3O1 (stereo unspecified)	Mtb FBA inh 47.4 (no result: Rv3671c protease, GDH-TPI counter-1) | Mtb FBA confirm 57.0 | GDH-TPI counter-2 38.5
Cc1ccc(-c2nn(-c3ccccc3)cc2CO)o1	Mtb FBA inh 32.6 | Mtb FBA confirm 75.9 | GDH-TPI counter-2 53.8
CCOC(=O)C1=C(CSc2nc(-c3ccccc3)ccc2C#N)OC(N)=C(C#N)C1c1ccc(OC)cc1 (stereo unspecified)	Mtb FBA inh 74 | Mtb FBA confirm 112 | GDH-TPI counter-2 93
COC(=O)COc1cc(C)cc2oc(=O)c(CC(=O)OC)c(C)c12	Mtb FBA inh 92.7 | Mtb FBA confirm 83.8 | GDH-TPI counter-2 66.2
Cc1ccc(N=C2NC(=O)/C(=C/C=C/c3ccco3)S2)cc1	none (no result: BioA inh)
CCCN1C[C@H](C)[C@H](OC)CN(C)C(=O)c2cc(NS(=O)(=O)c3ccccc3)ccc2OC[C@H]1C	none (no result: Rv3671c protease, Mtb FBA inh, FadD28 binding, GDH-TPI counter-1)
Cc1cc(N2CCOCC2)nc2ccc(NC(=O)CCC(=O)N3CCN(c4cccc(C(F)(F)F)c4)CC3)cc12	Mtb FBA inh 35 (no result: BioA inh) | Mtb FBA confirm 54 | GDH-TPI counter-2 40
CCCCCCC(=O)N=Nc1c(O)[nH]c2ccc([N+](=O)[O-])cc12	none (no result: BioA inh)
Cc1ccc(-c2nc(S(=O)(=O)c3ccc(C)cc3)c(N(C)C)o2)cc1	none
Cc1c(Cc2ccccc2)c(=O)oc2c(C)c(OCC(=O)N3CCC(C(=O)O)CC3)ccc12	Mtb FBA inh 107 | Mtb FBA confirm 60 | GDH-TPI counter-2 32
COc1ccc(S(=O)(=O)N(C)C[C@@H]2Oc3c(NC(=O)c4ccc(-c5nccs5)cc4)cccc3C(=O)N([C@H](C)CO)C[C@@H]2C)cc1	none (no result: Rv3671c protease, Mtb FBA inh, FadD28 binding, GDH-TPI counter-1)
COC(=O)c1ccccc1NC(=O)/C=N/O	none
CCOCCCNC(=S)NCCNc1nc2c(C)cccc2cc1C#N	Mtb FBA inh 57.5 | Mtb FBA confirm 33.3 | GDH-TPI counter-2 28.5
C[C@H](O)C#Cc1cnc2c(c1)C(=O)N([C@@H](C)CO)C[C@H](C)[C@@H](CN(C)Cc1ccc(-c3ccccc3)cc1)O2	none (no result: Rv3671c protease, Mtb FBA inh, FadD28 binding, GDH-TPI counter-1)
Cc1cc(OC(C)C(=O)NCc2ccccn2)c2c(C)c(C)c(=O)oc2c1 (stereo unspecified)	Mtb FBA inh 44 | Mtb FBA confirm active | GDH-TPI counter-2 173
Cc1cc(=O)n2cc(-c3ccccc3)nc2[nH]1	Mtb FBA inh 89 (no result: BioA inh) | Mtb FBA confirm 121 | GDH-TPI counter-2 94
CC1CCc2sc3ncnc(N4CCN(C)CC4)c3c2C1 (stereo unspecified)	none (no result: Rv3671c protease)
C[C@@H]1CN([C@@H](C)CO)S(=O)(=O)c2ccc(C#Cc3ccncc3)cc2O[C@@H]1CN(C)CC1CC1	none (no result: Rv3671c protease, Mtb FBA inh, FadD28 binding, GDH-TPI counter-1)
CC1CN(c2oc(-c3ccccc3Cl)nc2C#N)CC(C)O1 (stereo unspecified)	none
COc1ccc(-c2nc(C(=O)NCCCN3CCOCC3)cc3c2[nH]c2ccccc23)cc1OC	Mtb FBA inh 50.0 | Mtb FBA confirm 61.3 | GDH-TPI counter-2 46.3
CCC1(C)Cc2c(sc3[nH]c(=O)[nH]c(=O)c23)CS1 (stereo unspecified)	Mtb FBA inh 80 | Mtb FBA confirm 72 | GDH-TPI counter-2 61
